Shown are actives, neighbours in structure and some others; about 3.3% of the full set was active somewhere.
SMARCA2 activ: increases SMARCA2 function in MMTV reporter cells; MG213 cells, MMTV-luciferase reporter, dexamethasone, overnight; activation, % at 9.1 µM; 370,000 tested, 1% active; in the data active means activation above about 7.8%;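 further: 0% = vehicle wells and 100% = reference activator wells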
Jurkat NFkB inh: inhibitors of the PMA/ionomycin-induced NF-kB reporter in Jurkat cells | PMA/ionomycin-induced NF-kB luciferase reporter, luminescence | inhibition, % at 4 µM | 330,000 tested, 0.53% active; in the data active means inhibition above about 50%
Gli-Sufu block: blocks Gli-Sufu signaling in a luciferase reporter | 340,000 tested, 0.74% active | Sufu-KO-LIGHT fibroblasts, Gli luciferase reporter luminescence | inhibition, % at 5 µM;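 active means inhibition above about 55%, limit read from the data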;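 further: 0% = DMSO-treated cells and 100% = wells with medium but no cells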
esBAF inh: inhibitors of esBAF chromatin remodeling in mouse ES cells | Bmi1-luciferase knock-in reporter, 24 h; 100% = twice the neutral-well signal | reporter increase, % at 12.5 µM | 350,000 tested, 2% active | AID 602393; in the data active means activation above about 40%;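 further: 0% = median of the plate's neutral control wells and 100% = double that signal; a rise in the Bmi1 reporter signal indicates esBAF inhibition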
697 NFkB inh: inhibitors of the PMA/ionomycin-induced NF-kB reporter in 697 B cells. 330,000 tested, 0.33% active. inhibition, % at 4 µM. 697 B-cell NF-kB luciferase reporter, 16 h. AID 435022; in the data active means inhibition above about 35%
* = called active by the depositor; . = no result given.

SMILES	SMARCA2 activ	Jurkat NFkB inh	Gli-Sufu block	esBAF inh	697 NFkB inh
COc1ccc(-c2noc(-c3ccc(Br)o3)n2)cc1OC	-1	-52	-34	54*	-20
CCOC(=O)c1oc2ccc(S(=O)(=O)n3nc(-c4ccc(C)cc4)cc3N)cc2c1C	-5	18	4	-6	-65
CC(C)NC(=O)N1C[C@@H]2[C@H](c3ccccc31)[C@H](CO)N2Cc1ccc(Cl)cc1	.	.	.	-5	.
C[C@H](CO)N1C[C@H](C)[C@@H](CN(C)Cc2ccc3c(c2)OCO3)OCCCC[C@H](C)Oc2ccc(NC(=O)NC3CCCCC3)cc2C1=O	.	.	.	-10	.
Cc1ncsc1C(=O)Nc1nc2c(s1)CCCC2	2	-105	-47	.	-64
O=C(N/N=C/c1ccncc1)c1nc2ccccc2c(=O)[nH]1	1	-6	-4	.	-8
O=C(Nc1nnc(C2CC2)s1)c1cc2ccccc2o1	2	-56	-72	46*	-98
Cc1nn(-c2ccccc2Cl)c(Cl)c1/C=N/Nc1cccc(C(=O)O)c1	3	-29	-267	.	-165
Cc1ccc(-n2nc(C(=O)c3ccccc3)n3c(=O)cc(-c4ccccc4)nc23)cc1	1	-19	30	84*	5
COC(=O)c1cc(S(=O)(=O)n2nc(C)cc2C)c(Cl)cc1Cl	.	-26	6	.	11
C[C@@H](NC(=O)C[C@@H]1C[C@@H]2c3cc(NC(=O)C4CCOCC4)ccc3O[C@@H]2[C@@H](CO)O1)c1ccccc1	.	.	.	1	.
Nc1nc(CSC(=S)N2CCOCC2)nc(Nc2ccc(F)cc2)n1	2	-48	-40	66*	-75
Cc1ccc(NC(=O)CCc2ccccc2)cc1C	6	.	.	52*	.
O=C(Nc1ccc(Oc2ccccc2)cc1)C1CCCO1 (stereo not drawn)	2	-32	-44	52*	-75
O=C(Nc1ccccn1)c1ccc(COc2ccccc2Cl)o1	5	-50	-28	64*	-4
O=C(NCc1cccs1)c1cc2c(s1)-c1ccccc1OC2	-5	-34	-35	68*	-43
O=C(NCc1ccccn1)c1ccc(Cl)cc1Cl	0	-8	-12	52*	16
O=C(Nc1ccccc1)c1ccc(Br)o1	2	-30	-13	39	10
O=C([C@@H]1[C@@H](CO)[C@@H]2Cn3c(ccc(-c4cccnc4)c3=O)[C@@H]2N1CCC(F)(F)F)N1CCOCC1	.	.	.	-2	.
O=C1NC(c2ccc(Cl)c([N+](=O)[O-])c2)Nc2ccccc21 (stereo not drawn)	-1	-1	28	.	-4
CCOc1ccccc1C(=O)Nc1cc2c(cc1N1CCCC1)n(CC)c(=O)n2CC	-2	-11	58*	-11	-50
S=C(Nc1cccc2ccccc12)Nc1cccc2ccccc12	4	.	-6	9	.
CO[C@@H]1CN(C)C(=O)c2cc(NS(C)(=O)=O)ccc2OC[C@H](C)N(CC2CC2)C[C@@H]1C	.	.	.	0	.
CCc1ccc(-c2ccc(SCC(=O)NC3CCCC3)nn2)cc1	-4	.	.	47*	.
Clc1ccc(/C=N/Nc2ncnc3ccccc23)cc1Cl	4	-123	-57	74*	-111
SMILES	SMARCA2 activ	Jurkat NFkB inh	Gli-Sufu block	esBAF inh	697 NFkB inh
Cc1ccccc1-c1cnc2c(c1)C(=O)N([C@@H](C)CO)C[C@H](C)[C@H](CN(C)CC1CCCCC1)O2	.	.	.	-2	.
C=CCNc1nc(NCCOC)c2sc(-c3ccccc3)cc2n1	-3	.	.	9	.
CC(=O)/C=C\c1ccccc1OC(=O)c1cc2ccccc2oc1=O	3	3	0	12	4
O=C(/C=C\c1ccccc1)Nc1nccs1	6	-129	-102	.	-167
C[C@@H]1CN([C@@H](C)CO)C(=O)c2cc(NC(=O)Nc3ccc4c(c3)OCO4)ccc2O[C@@H](C)CCCCO[C@@H]1CN(C)C(=O)C1CCCCC1	.	.	.	6	.
Brc1ccc2oc3c(N4CCOCC4)ncnc3c2c1	5	.	22	48*	.
O=C(/C=C/c1c(Cl)cccc1Cl)Nc1ccncc1	0	-47	-9	44*	1
CCn1c(SCC(=O)c2ccc(C)cc2)nnc1-c1ccoc1C	2	-3	0	88*	11
COc1cccc(NC(=O)Cn2nnc(C(=O)Nc3cc(Cl)ccc3OC)c2N)c1	1	12	30	-9	-1
CCN1C(=O)/C(=C\N(C(C)=O)c2ccccc2)OC1=S	7	-1	-10	45*	6
O=Cc1cn(-c2ccccc2)nc1-c1cccc([N+](=O)[O-])c1	1	.	.	59*	.
C/C(=N\NC(=O)c1ccc(Cl)c(Cl)c1)c1ccc(Br)s1	-1	4	10	.	-1
CC(=O)Nc1ccccc1C(=O)C(=O)Nc1ccc(C)c(F)c1	5	-58	-77	.	-59
Oc1c(Br)cc(Br)cc1/C=N/Nc1ccc(Cl)nn1	-2	.	90*	-62	.
O=C(CCC1CCCC1)Nc1ccc(Br)cn1	2	-45	-56	55*	-34
O=C(Nc1cccc(Cl)c1)c1cnc[nH]1	4	-56	.	58*	-38
CN(C(=O)COC(=O)c1cccnc1Cl)C1CCCCC1	3	-5	-10	56*	-12
C[C@@H]1CN([C@@H](C)CO)C(=O)c2cccc(NC(=O)C3CCOCC3)c2O[C@@H]1CN(C)S(=O)(=O)c1cn(C)cn1	.	.	.	-1	.
O=C(c1cc(-c2ccccc2O)on1)N1CCCCCC1	2	-61	-26	60*	-34
COC(=O)/C(C#N)=C/c1c(N2CCN(c3ccccc3)CC2)nc2ccccn2c1=O	3	-7	2	36	-7
Cn1cnc(S(=O)(=O)N[C@H]2CC[C@H](CC(=O)Nc3ccc(-c4ccccc4)cc3)O[C@H]2CO)c1	.	.	.	-3	.
C[C@H](CO)N1C[C@H](C)[C@@H](CN(C)C(=O)Cc2ccncc2)Oc2cc(C#CC3(O)CCCC3)ccc2S1(=O)=O	.	.	.	-5	.
CCOC(=O)c1c[nH]n(-c2ccc(C)cc2)c1=O	1	-9	12	52*	-11
CSc1nc2ccccc2n1CC(=O)Nc1ccccc1	-4	4	-4	0	11
C[C@@H]1CN([C@H](C)CO)C(=O)c2cccc(NS(=O)(=O)c3ccccc3)c2O[C@H]1CN(C)C(=O)NC1CCCCC1	.	.	.	-3	.
SMILES	SMARCA2 activ	Jurkat NFkB inh	Gli-Sufu block	esBAF inh	697 NFkB inh
Cc1ccc2oc(C(=O)Nc3ccc(S(=O)(=O)Nc4onc(C)c4C)cc3)c(C)c2c1	-1	0	-15	59*	-41
CC(=O)c1ccc2oc3ccccc3c(=O)c2c1	4	-37	-20	44*	-38
O=C(Nc1cccc(F)c1)Nc1cccc(Cl)c1	-3	-26	-11	55*	-25
O=C(Nc1cccc(Cl)c1)N1CCc2ccccc2C1	1	-68	-82	50*	-75
COc1ccc(S(=O)(=O)N[C@@H]2CC[C@@H](CC(=O)NCCc3ccccc3)O[C@H]2CO)cc1	.	.	.	0	.
CCOc1ccc(N=c2scc(-c3ccccc3)n2CCO)cc1	-3	-38	-36	45*	-62
Cc1ccc(C)c(NC(=O)c2cnn(-c3ccccc3)c2C)c1	-1	-38	-40	27	-99
O=C(CCc1nnc(CCCc2ccccc2)o1)NCCc1ccco1	7.8*	-14	0	.	-1

Screening results (PubChem)
